From PubChem
In the library only some 2.5% were active in any assay of this set; here they are far more common.
hiPSC survival: enhancers of single-cell hiPSC survival, primary screen, ATPlite luminescence; 100% = ROCK inhibitor wells, 0% = DMSO; survival enhancement, % at 20 µM; actives 0.044% (n = 360,000); in the data active = survival enhancement above about 18%;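 note: cells exposed to compounds for 16 hours before the ATP read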
SKN-1 block: suppressors of acrylamide-induced Pgst-4::GFP reporter in worms, primary screen, SKN-1 inhibitor project, whole organism, uHTS, GFP/RFP fluorescence ratio, strain VP596 | C. elegans VP596 Pgst-4::GFP/RFP ratio, 24 h | inhibition, % at 21.8 µM | actives 0.49% (n = 360,000) | AID 624304, 2012;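 active = interference check ratio from 0.5 to 1.5 plus GFP to RFP signal ratio inhibition reaching or exceeding a fixed threshold, cut at about 30% in these data, passing the limit was not always enough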
TAG inh: inhibitors of triacylglycerol accumulation, primary screen, cell-based, uHTS, fluorescence, H9c2. AID 651582, 2012. actives 0.66% (n = 230,000). inhibition, % at 12.5 µM. H9c2 cells, Nile Red lipid (TAG) fluorescence; cells loaded with 200 µM oleic acid;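 active = pattern-corrected inhibition of lipid staining of at least 50% with the nuclear-stain viability signal not falling by more than 50%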
CRFR2-BP antag: antagonists of CRF-BP/CRF-R2 complex, primary screen, cell-based, HEK293, calcium dye fluorescence, uHTS. CRF-induced calcium fluorescence. inhibition, % at 11.8 µM. actives 0.59% (n = 350,000);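 active = inhibition of the ligand-induced calcium signal above about 50% at the single tested concentration, limit read from the data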
CRFR2-BP ag: agonists of CRF-BP/CRF-R2 complex, primary screen, cell-based, HEK293, calcium dye fluorescence, uHTS. CRF-binding protein / CRF receptor 2 complex (human). calcium dye fluorescence (FLIPR); percent of saturating CRF peptide response. activation, % at 13.2 µM. actives 0.46% (n = 350,000). AID 588473, 2011;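 active = activation of at least 50%, plus an integration ratio under a set limit after plate pattern correction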
Cardio protect: cardioprotection against H2O2-induced cell death, primary screen, uHTS, H9c2 cells, ATPLite luminescence; actives 0.63% (n = 360,000); H9c2 cardiomyocytes, H2O2 injury protection, 2 h; protection from H2O2 cell death, % at 20 µM;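 active = compounds giving at least 50% protection of heart cells from peroxide-induced death in the single-dose screen, raw or plate-pattern-corrected value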
Numbers stand for hits.

What do the screens show for `O=C(CN1CCCc2ccccc21)N/N=C/c1ccc(O)cc1O`?
hiPSC survival: inactive; SKN-1 block: inactive; CRFR2-BP antag: inactive; CRFR2-BP ag: inactive; Cardio protect: 51.7

How did COc1ccc(N=Nc2nc(-c3ccccc3)c(-c3ccccc3)[nH]2)cc1 do in these assays?
hiPSC survival: inactive; SKN-1 block: inactive; CRFR2-BP antag: inactive; CRFR2-BP ag: inactive; Cardio protect: inactive

How did CCSc1nnc(NC(=O)c2ccc(Br)s2)s1 do in these assays?
hiPSC survival: inactive; SKN-1 block: inactive; CRFR2-BP antag: inactive; CRFR2-BP ag: inactive; Cardio protect: inactive

How did COc1cc(-c2cc(NC(C)=O)c3ncc(-c4ccc(C(C)=O)cc4)n3c2)cc(OC)c1OC do in these assays?
hiPSC survival: inactive; SKN-1 block: inactive; TAG inh: inactive; Cardio protect: 61

How did COc1ccc(NC(=O)CN(C)C(=O)c2cccc(S(=O)(=O)N3CCN(c4ccc(F)cc4)CC3)c2)cc1 do in these assays?
hiPSC survival: inactive; SKN-1 block: inactive; TAG inh: inactive; CRFR2-BP antag: 79; CRFR2-BP ag: inactive; Cardio protect: inactive

How did CCS(=O)(=O)N1CCC(C(=O)Oc2ccc(C)c(C)c2)CC1 do in these assays?
hiPSC survival: inactive; SKN-1 block: inactive; CRFR2-BP antag: inactive; CRFR2-BP ag: inactive; Cardio protect: inactive

How did O=C(N/N=C/c1ccc(O)cc1)c1ccc(COc2cc(Cl)ccc2Cl)o1 do in these assays?
hiPSC survival: inactive; SKN-1 block: inactive; TAG inh: inactive; CRFR2-BP antag: inactive; CRFR2-BP ag: inactive; Cardio protect: 68

How did Cc1c(C)n(Cc2ccccc2)c2ccc(C(=O)NCCCN3CCOCC3)cc12 do in these assays?
hiPSC survival: inactive; SKN-1 block: inactive; CRFR2-BP antag: inactive; CRFR2-BP ag: inactive; Cardio protect: inactive

What do the screens show for `CCCCCCCCCCCCCC(=O)NO`?
hiPSC survival: inactive; SKN-1 block: inactive; TAG inh: inactive; CRFR2-BP antag: inactive; CRFR2-BP ag: inactive; Cardio protect: 78

How did Cc1ccc(-n2c(=O)cc(N3CCCCCC3)[nH]c2=O)cc1 do in these assays?
hiPSC survival: inactive; SKN-1 block: inactive; TAG inh: inactive; CRFR2-BP antag: inactive; CRFR2-BP ag: inactive; Cardio protect: inactive

Results for CC(=O)N1CCN(C(C(=O)Nc2c(C)cccc2C)c2cccc(F)c2)CC1 (stereo unspecified) ?
SKN-1 block: inactive

How did c1ccc2nc(-c3ccc(-n4ccnc4)cc3)ccc2c1 do in these assays?
hiPSC survival: inactive; SKN-1 block: 66.3; CRFR2-BP antag: inactive; CRFR2-BP ag: inactive; Cardio protect: inactive

Results for CCOC(=O)c1c(-c2ccc(C)o2)csc1NC(=O)COC(=O)c1ccc(NC(N)=O)cc1 ?
hiPSC survival: inactive; SKN-1 block: inactive; TAG inh: inactive; CRFR2-BP antag: inactive; CRFR2-BP ag: inactive; Cardio protect: 61

Results for COc1ccc(C(C(=O)NC2CCCC2)N(C(=O)c2snc(C(N)=O)c2N)c2cccc(O)c2)cc1 (stereo unspecified) ?
hiPSC survival: inactive; SKN-1 block: inactive; CRFR2-BP antag: inactive; CRFR2-BP ag: inactive; Cardio protect: 52

Results for COc1ccc([N+](=O)[O-])cc1NC(=O)CSCc1ccccc1 ?
hiPSC survival: inactive; SKN-1 block: inactive; CRFR2-BP antag: inactive; CRFR2-BP ag: inactive; Cardio protect: inactive

Results for Cc1cc(Br)cn2c(Cc3ccccc3)c(-c3ccccc3)nc12 ?
hiPSC survival: inactive; SKN-1 block: inactive; Cardio protect: inactive

How did O=C(NCc1nc2ccccc2[nH]1)C1=C[C@H](C2CCCCC2)C[C@H](OCc2ccc(CO)cc2)O1 do in these assays?
hiPSC survival: inactive; SKN-1 block: 39; TAG inh: inactive; CRFR2-BP antag: inactive; CRFR2-BP ag: inactive; Cardio protect: inactive

How did CCOC(=O)C1(C)CCN1C(=O)Cc1ccc(OC)cc1 (stereo unspecified) do in these assays?
hiPSC survival: inactive; SKN-1 block: inactive; TAG inh: inactive; Cardio protect: inactive

What do the screens show for `CCN(CC)C(=O)c1[nH]cnc1C(=O)NCCCCCNC(=O)OC(C)(C)C`?
hiPSC survival: inactive; SKN-1 block: inactive; CRFR2-BP antag: inactive; CRFR2-BP ag: inactive; Cardio protect: inactive

What do the screens show for `CCOc1ccc(N(CC(=O)Nc2c(C)cc(C)cc2C)C2=NC3CS(=O)(=O)CC3S2)cc1` (stereo unspecified)?
hiPSC survival: inactive; SKN-1 block: inactive; TAG inh: inactive; Cardio protect: inactive

What do the screens show for `CC(=O)c1ccc(-n2nncc2-c2ccc([N+](=O)[O-])cc2)cc1`?
hiPSC survival: inactive; SKN-1 block: 59; TAG inh: inactive; CRFR2-BP antag: inactive; CRFR2-BP ag: inactive; Cardio protect: inactive

What do the screens show for `CC(C)(C)c1ccc(S(=O)(=O)NC(=O)C2(C)CCN2C(=O)c2cccc3ccccc23)cc1` (stereo unspecified)?
hiPSC survival: inactive; SKN-1 block: inactive; TAG inh: inactive; Cardio protect: inactive

How did CS(=O)(=O)N1CCN(c2c(Cl)cccc2[N+](=O)[O-])CC1 do in these assays?
hiPSC survival: inactive; SKN-1 block: inactive; CRFR2-BP antag: inactive; CRFR2-BP ag: inactive; Cardio protect: inactive

How did COc1ccc(NCc2cc3ccccc3[nH]c2=O)cc1 do in these assays?
hiPSC survival: inactive; SKN-1 block: inactive; TAG inh: inactive; CRFR2-BP antag: inactive; CRFR2-BP ag: inactive; Cardio protect: 62

What do the screens show for `Cc1ccc(C(NC(=O)C(C)C)c2cc([N+](=O)[O-])c3cccnc3c2O)cc1` (stereo unspecified)?
hiPSC survival: inactive; SKN-1 block: inactive; CRFR2-BP antag: inactive; CRFR2-BP ag: inactive; Cardio protect: 51.0

Results for CSCCC(NC(=O)c1ccco1)C(=O)N1CC=C(c2ccccc2)CC1 (stereo unspecified) ?
hiPSC survival: inactive; SKN-1 block: inactive; TAG inh: inactive; CRFR2-BP antag: inactive; CRFR2-BP ag: 53; Cardio protect: inactive

Results for Cc1ccc(Cl)cc1N(CC(=O)N1CCOCC1)S(C)(=O)=O ?
hiPSC survival: inactive; SKN-1 block: inactive; CRFR2-BP antag: 74; CRFR2-BP ag: inactive; Cardio protect: inactive

What do the screens show for `Fc1ccc(-c2nnc(Cc3ccc(Cl)cc3)o2)cc1`?
hiPSC survival: inactive; SKN-1 block: 44; TAG inh: inactive; CRFR2-BP antag: inactive; CRFR2-BP ag: inactive; Cardio protect: inactive
